The list shows a part of the results. No count for the full screen is at hand.
Molecular target: furin, P09958
Assay: furin cleavage Z-score vs untreated control; higher = more cleavage, active = 3.5 or more, inactive = 1 or less, 8 variable residues between constant flanks
Summary of the method: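 Furin-free reactions served as the baseline for the cleavage Z-score, which is the log read count lowess-adjusted and scaled by median absolute deviation. Counts came from released DNA, adapter-tagged by PCR and sequenced. Purified furin had cut 8-mer peptides fused to a cDNA oligonucleotide on magnetic beads during 7.5, 15 or 30 min at 1:10 enzyme:substrate.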
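Note: purified furin at 1:10 enzyme:substrate in 50 mM HEPES pH 7.5.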

furin, P09958, sequence (P09958 whole entry): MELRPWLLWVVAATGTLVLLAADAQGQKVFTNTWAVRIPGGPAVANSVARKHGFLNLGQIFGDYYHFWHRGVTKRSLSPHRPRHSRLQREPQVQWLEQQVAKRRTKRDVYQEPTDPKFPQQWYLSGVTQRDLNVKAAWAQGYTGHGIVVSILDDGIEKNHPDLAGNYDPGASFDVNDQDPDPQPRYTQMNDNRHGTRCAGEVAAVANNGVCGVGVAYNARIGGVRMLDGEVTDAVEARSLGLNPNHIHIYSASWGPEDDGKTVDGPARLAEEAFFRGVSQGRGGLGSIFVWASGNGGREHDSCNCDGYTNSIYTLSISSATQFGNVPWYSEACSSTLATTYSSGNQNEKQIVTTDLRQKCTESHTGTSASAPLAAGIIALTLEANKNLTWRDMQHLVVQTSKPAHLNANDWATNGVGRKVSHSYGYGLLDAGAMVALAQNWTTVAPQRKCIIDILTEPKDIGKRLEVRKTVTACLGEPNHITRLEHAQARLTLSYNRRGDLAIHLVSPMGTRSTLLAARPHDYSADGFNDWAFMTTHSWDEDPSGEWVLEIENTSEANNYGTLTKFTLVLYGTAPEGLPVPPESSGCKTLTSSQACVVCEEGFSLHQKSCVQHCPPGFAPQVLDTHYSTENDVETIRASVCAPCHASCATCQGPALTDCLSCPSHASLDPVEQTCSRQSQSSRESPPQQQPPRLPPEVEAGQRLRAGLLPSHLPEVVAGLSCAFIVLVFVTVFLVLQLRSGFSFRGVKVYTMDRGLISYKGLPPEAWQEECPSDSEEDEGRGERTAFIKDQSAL

Row | Sequence | furin cleavage Z-score (7.5 min) | furin cleavage Z-score (15 min) | furin cleavage Z-score (30 min)
1 | CAEAALENLVAGNASASA [HC533] | -0.446 (inactive) | -0.46 (inactive) | -1.1 (inactive)
2 | CARLKRRQEEAGNASASA [FS-2709] | -0.805 (inactive) | 0.691 (inactive) | 1.04
3 | CARLKRAVSEAGNASASA [FS-2704] | 8.88 (active) | 10.6 (active) | 7.25 (active)
4 | CARLDRHVFIAGNASASA [FS-2042] | -0.675 (inactive) | -1.39 (inactive) | -0.0693 (inactive)
5 | CARLKKIKDDAGNASASA [FS-1740] | -0.946 (inactive) | -0.774 (inactive) | -1.39 (inactive)
6 | CARLKRTNGNAGNASASA [FS-1963] | 0.424 (inactive) | 2.26 | 1.1
7 | CARLKRVVPDAGNASASA [FS-2221] | 3.21 | 5.12 (active) | 6 (active)
8 | CARLKRAVWIAGNASASA [FS-2989] | 5.97 (active) | 7.83 (active) | 8.13 (active)
9 | CARLKRIVFDAGNASASA [FS-2570] | 0.11 (inactive) | 0.63 (inactive) | 1.98
10 | CARLKRHPEEAGNASASA [FS-2276] | 1.2 | 3.98 (active) | 3.45
11 | CAEVVTSSWVAGNASASA [HC2217] | 0.949 (inactive) | 3.4 | -0.0256 (inactive)
12 | CANTPCSGSWAGNASASA [HC1841] | -0.658 (inactive) | -0.9 (inactive) | -0.678 (inactive)
13 | CAMEECSQGLAGNASASA [HC1756] | 0.411 (inactive) | 1.43 | 1.65
14 | CATTPCSGCWAGNASASA [HC1920] | -0.899 (inactive) | -0.942 (inactive) | -0.88 (inactive)
15 | CAVVCLSMSYAGNASASA [HC84] | 0.288 (inactive) | -0.622 (inactive) | -0.642 (inactive)
16 | CASFLVFFCFAGNASASA [HC544] | -1.06 (inactive) | -0.337 (inactive) | -0.101 (inactive)
17 | CAGTHGLVSFAGNASASA [HC541] | 1.37 | 0.474 (inactive) | 1.36
18 | CARLKRQPCAAGNASASA [FS-3227] | 0.299 (inactive) | -0.962 (inactive) | -0.478 (inactive)
19 | CARLKRALDFAGNASASA [FS-2219] | 6.13 (active) | 7.48 (active) | 7.29 (active)
20 | CARLKRQVTEAGNASASA [FS-2992] | 11.3 (active) | 12 (active) | 11.2 (active)
21 | CARLKRVEDQAGNASASA [FS-1907] | -1.61 (inactive) | 0.449 (inactive) | -0.817 (inactive)
22 | CAVLATATPPAGNASASA [HC833] | -0.698 (inactive) | -1.92 (inactive) | -0.599 (inactive)
23 | CARSVRFISNAGNASASA [FS-2821] | -2.17 (inactive) | -0.565 (inactive) | 1.32
24 | CARDARSVRDAGNASASA [FS-2328] | 2.71 | 4.77 (active) | 5.93 (active)
25 | CAREDRAVRDAGNASASA [FS-2413] | -1.11 (inactive) | 0.317 (inactive) | -0.31 (inactive)
26 | CARSVRSTRDAGNASASA [FS-1075] | 9.44 (active) | 11 (active) | 9.05 (active)
27 | CARDARMSDAAGNASASA [FS-2204] | -1.21 (inactive) | 0.407 (inactive) | 0.769 (inactive)
